Experimental data: PubChem BioAssay (EPA / NIEHS)
Inconclusive results are not listed. Calls of active or inactive are those of the source. The calls were made as follows: active = hit-call score of the fitted dose curve at least 0.9, where 1 is the maximum; inconclusive = response in the unintended direction; inactive = score below 0.9.

Legend:
[1] = TOX21_p53_BLA_p2_viability: Viability Assessment in the Tox21 HCT-116 p53 Agonism Beta-lactamase Assay, Phase 2 (AID 2283591);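 also: compound exposure lasted 16 h at 37 °C; actives lower the ATP signal meaning cytotoxicity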
In short: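 HCT116 p53-bla cells, 4000/well, dosed after 5 h plating (217-fold dilution of DMSO stocks) and incubated 16 h at 37C. Viability taken as cellular ATP by CellTiter-Glo luminescence after 30 min RT; signal loss marks cytotoxicity.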

[2] = TOX21_p53_BLA_p3_viability: Viability Assessment in the Tox21 HCT-116 p53 Agonism Beta-lactamase Assay, Phase 3 (AID 2283593);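 also: cells exposed to compound for 16 h before reading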
In short: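 HCT116 cells, 4000/well, dosed 5 h after plating by pin transfer (217-fold dilution from DMSO stock) and incubated 16 h at 37C, 5% CO2. Viability read as ATP luminescence with CellTiter-Glo after 30 min at room temperature.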

[3] = target: Cellular tumor antigen p53 (Homo sapiens) (UniProt P04637); experiment: TOX21_p53_BLA_p3_ratio: Tox21 HCT-116 p53 Agonism Beta-lactamase Assay, Ratio, Phase 3 (AID 2283596)
In short: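 Cells were seeded at 4000/well, rested 5 h at 37C, then dosed with DMSO compound solutions (217-fold dilution) for 16 h. CCF4-AM substrate was loaded for 2 h at room temperature, and the 460/530 nm emission ratio was fitted for gain of signal versus DMSO.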

[4] = TOX21_p53_BLA_p4_viability: Viability Assessment in the Tox21 HCT-116 p53 Agonism Beta-lactamase Assay, Phase 4 (AID 2283597);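 also: hits lower the luminescence signal meaning cytotoxicity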
In short: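 Viability is taken as cellular ATP: after 16 h compound exposure of HCT116 cells and a 2 h room-temperature CCF4-AM substrate step, CellTiter-Glo reagent is added and luminescence is measured 30 min later.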

[5] = TOX21_p53_BLA_p5_viability: Viability Assessment in the Tox21 HCT-116 p53 Agonism Beta-lactamase Assay, Phase 5 (AID 2283600)
In short: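 Viability is taken from cellular ATP content, measured by luciferase luminescence in the same wells after the beta-lactamase ratio read. Cells are seeded at 4000 per well and exposed to DMSO-dissolved compounds, diluted 217-fold, for 16 h.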

[6] = target: Cellular tumor antigen p53 (Homo sapiens) (UniProt P04637); experiment: TOX21_p53_BLA_p4_ratio: Tox21 HCT-116 p53 Agonism Beta-lactamase Assay, Ratio, Phase 4 (AID 2283601)
In short: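 HCT-116 p53 beta-lactamase reporter cells (4000/well) preincubated 5 h, then compound (217-fold dilution of DMSO stock) for 16 h at 37C. CCF4-AM substrate added 2 h at room temperature; 460/530 nm emission ratio fitted upward versus DMSO.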

[7] = target: Cellular tumor antigen p53 (Homo sapiens) (UniProt P04637); experiment: TOX21_p53_BLA_p5_ratio: Tox21 HCT-116 p53 Agonism Beta-lactamase Assay, Ratio, Phase 5 (AID 2283599)
In short: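 HCT-116 p53-bla cells (4000/well) plated 5 h, dosed with compound (217-fold DMSO dilution) for 16 h at 37 C; CCF4-AM substrate 2 h at room temperature. Activity is the 460/530 nm emission ratio (405 nm excitation), fitted in gain-of-signal direction versus DMSO.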

[8] = target: Cellular tumor antigen p53 (Homo sapiens) (UniProt P04637); experiment: TOX21_p53_BLA_p2_ratio: Tox21 HCT-116 p53 Agonism Beta-lactamase Assay, Ratio, Phase 2 (AID 2283592)
In short: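 Cleaved-to-uncleaved substrate ratio (460 vs 530 nm) measured in HCT116 cells with an inducible beta-lactamase reporter linked to p53 activity. Compounds incubated 16 h at 37C before 2 h room-temperature CCF4-AM loading.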

Measured: AC50

Sequence of Cellular tumor antigen p53 (Homo sapiens) (P04637 whole entry, looked up): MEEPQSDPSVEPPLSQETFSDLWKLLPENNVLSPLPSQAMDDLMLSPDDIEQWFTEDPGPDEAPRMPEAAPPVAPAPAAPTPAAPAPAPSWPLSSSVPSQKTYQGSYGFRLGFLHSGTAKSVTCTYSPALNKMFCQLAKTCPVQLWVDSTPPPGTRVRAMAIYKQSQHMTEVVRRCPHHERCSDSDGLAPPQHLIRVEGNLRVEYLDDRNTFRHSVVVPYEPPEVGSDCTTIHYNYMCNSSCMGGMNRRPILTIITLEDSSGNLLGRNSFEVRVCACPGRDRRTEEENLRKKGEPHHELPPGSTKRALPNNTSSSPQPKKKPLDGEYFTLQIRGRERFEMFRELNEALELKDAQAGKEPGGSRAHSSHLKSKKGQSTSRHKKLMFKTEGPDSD

CO[C@H]1[C@@H](O)C[C@H](O[C@H]2[C@@H](O)C[C@H](O[C@H]3[C@@H](O)C[C@H](O[C@H]4CC[C@@]5(C)[C@H](CC[C@@H]6[C@@H]5C[C@@H](O)[C@]5(C)[C@@H](C7=CC(=O)OC7)CC[C@]65O)C4)O[C@@H]3C)O[C@@H]2C)O[C@@H]1C
active: [1] 0.109 µM | [2] 0.101 µM | [4] 0.0984 µM | [5] 0.0836 µM
inactive: [3] | [6]

CCOC(=O)CBr
not listed: [7] | [8]
inactive: all other assays above

S=C=NCCc1ccccc1
active: [3] 59.3 µM
inactive: [1] | [2] | [7]

CC(Cl)Cl
inactive: [1] | [8] | [6]

c1ccc2c(c1)Sc1ccccc1N2CC1CN2CCC1CC2 (configuration not stated)
inactive: [1] | [2] | [3] | [5]
active: [4] 29.1 µM

O=P1(N(CCCl)CCCl)NC(OO)CCO1 (configuration not stated)
not listed: [6] | [8]
inactive: all other assays above

CC(C)OC(=O)Cc1ccccc1
not listed: [5] | [8]
inactive: all other assays above

ClCc1ccccc1
not listed: [6] | [8]
inactive: all other assays above

Clc1ccc(C2(Cn3cncn3)OCCO2)c(Cl)c1
inactive: [1] | [8] | [7] | [5] | [6]
